For 5 compounds, composite z-score and z-score results are on record in PubChem BioAssay.

Active and inactive are the calls of the source.

Assay [1] concerns Plasmodium falciparum Sir2 (PF13_0152, Sir2A). As to the kind of experiment: Plasmodium falciparum Sir2A binding compounds – biochemical, small-molecule microarray, 635 nm fluorescence, primary screen (AID 1098).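 Further: score merges spot fluorescence intensity with its signal-to-noise ratio.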 The note with it: fluorescence 635 nm, higher = more signal.
A short description of assay [2]: probe aDKK1 binding to arrayed compounds – biochemical, biotinylated probe, 635/667 nm fluorescence, primary screen (AID 1099).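 Further: score merges 667nm spot fluorescence with signal to noise across triplicate slides.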 As to conditions: small-molecule microarray, higher = more signal.
Assay [3] in a line: probe aCHRDL2 binding to arrayed compounds – biochemical, biotinylated probe, 635/667 nm fluorescence, primary screen (AID 1100). As to conditions: small-molecule microarray, higher = more signal.
The nature of assay [4]: change in splice reporter luminescence, either direction, cell-based, HEK293, spliceosome inhibition project, primary screen (AID 1101).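 Further: HEK293 cells carrying a splicing-competent luciferase reporter gene; test concentration not given here.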 As to conditions: HEK293 splicing luciferase reporter, 24 h, higher = more signal, called active from +8 up or from −8 down. (Reporter assays use an easily measured gene product as a stand-in for the process of interest.)
The target of assay [5] is Fibroblast growth factor 10 (Homo sapiens) (UniProt O15520). Briefly: compounds binding fibroblast growth factor 10 – biochemical, small-molecule microarray, 635 nm fluorescence, primary screen (AID 1102). As to conditions: FGF10 binding, fluorescence 635 nm, higher = more signal.
In assay [6] the test system is glycogen synthase kinase-3 (GSK3A per assay name; protocol says GSK3B). As to the kind of experiment: compounds binding glycogen synthase kinase-3 – biochemical, small-molecule microarray, 635 nm fluorescence, GSK3A, primary screen (AID 1103). Further: the record names both GSK3A and GSK3B. As to conditions: fluorescence 635 nm, higher = more signal.
Assay [7] concerns the target Epidermal growth factor receptor (Homo sapiens) (UniProt P00533). Briefly: compounds binding epidermal growth factor receptor – biochemical, small-molecule microarray, 635 nm fluorescence, primary screen (AID 1104).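 Further: score merges 667 nm emission intensity with spot signal to noise over triplicate slides.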 The note with it: EGFR binding, higher = more signal.
The target in assay [8] is Follistatin-related protein 3 (Homo sapiens) (UniProt O95633). Briefly: compounds binding follistatin-related protein 3 – biochemical, small-molecule microarray, 635 nm fluorescence, primary screen (AID 1105).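 Further: score merges emission near 667 nm and signal to noise per printed spot across three slides.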 The note with it: FSTL3 binding, higher = more signal.
Assay [9] addresses Dickkopf-related protein 1 (Homo sapiens) (UniProt O94907). Briefly: small molecules binding DKK1 protein – biochemical, small-molecule microarray, 635 nm fluorescence scan, primary screen (AID 1106).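 Further: score merges emission near 667 nm with signal to noise over three replicate slides.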 As to conditions: higher = more signal.
Assay [10] deals with Inhibin beta A chain (activin A). As to the kind of experiment: small molecules binding activin A – biochemical, small-molecule microarray, 635 nm fluorescence scan, primary screen (AID 1107).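 Further: mouse activin A protein probed at 4.33 µg/mL on printed slides; score merges bound-protein fluorescence near 667 nm with spot signal-to-noise.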 As to conditions: INHBA, higher = more signal.
The test system of assay [11] is Human papillomavirus type 1a protein E7 (residues 44-93). As to the kind of experiment: small molecules binding HPV E7 44-93 – biochemical, small-molecule microarray, residues 44-93, 635 nm fluorescence, primary screen (AID 1108).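 Further: E7 fragment applied at 1 µg/mL in TBST for 1 h at 4 C; score combines spot fluorescence with its signal to noise ratio.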 The note with it: fluorescence 635 nm, higher = more signal.
Assay [12] in a line: hepatitis C replication reporter changes, two-sided – Huh7 cells, luciferase reporter, HCV replication inhibitor project, primary screen (AID 1109).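 Further: huh7 hepatoma cells harbouring a luciferase neomycin HCV replicon reporter; luciferase luminescence as measure of HCV replicon replication; test concentration not given here.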 The note with it: Huh7 HCV replicon luciferase reporter, 48 h; higher = more signal.
In assay [13] the target is Left-right determination factor 2 (Homo sapiens) (UniProt O00292). Briefly: small molecules binding LEFTY2 protein – biochemical, small-molecule microarray, 635 nm fluorescence scan, primary screen (AID 1110). As to conditions: higher = more signal.
Assay [14] deals with Calmodulin-1 (Homo sapiens) (UniProt P0DP23). Briefly: small molecules binding calmodulin-1 with EGTA – biochemical, small-molecule microarray, Cy5-labelled CALM1, profiling panel (AID 1111).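 Further: labelled calmodulin applied in Tris saline Tween buffer holding calcium plus EGTA and DTT.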 As to conditions: Cy5-CALM1 binding fluorescence, higher = more signal.
The target is the same in assay [15]. As to the kind of experiment: small molecules binding Ca-loaded calmodulin-1 – biochemical, small-molecule microarray, Cy5-labelled CALM1, plus calcium, artefact control for SMM control-protein annotation, profiling panel (AID 1112).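 Further: score merges spot fluorescence with signal to noise from triplicate slides.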 The note with it: Cy5-CALM1 binding fluorescence, higher = more signal.
Assay [16] in a line: probe aWnt5a binding to arrayed compounds – biochemical, biotinylated probe, 635/667 nm fluorescence, primary screen (AID 1113).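 Further: score merges 667 nm fluorescence intensity with signal-to-noise per printed feature.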 The note with it: small-molecule microarray, higher = more signal.
Assay [17] is described as follows: probe aShh binding to arrayed compounds – biochemical, biotinylated probe, 635/667 nm fluorescence, primary screen (AID 1114).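 Further: probe is biotin-labelled aShh protein from a stem cell growth factor screen; measures binding of labelled protein to compounds printed on the slide; score merges feature fluorescence at 667 nm with signal-to-noise.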 The note with it: small-molecule microarray, higher = more signal.
The nature of assay [18]: probe aNog binding to arrayed compounds – biochemical, biotinylated probe, 635/667 nm fluorescence, primary screen (AID 1115).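 Further: probe is biotinylated aNog protein used at 0.15 µg/mL for 1 h at 4 C; z-score combines 667 nm fluorescence of each spot with its signal to noise.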 The note with it: small-molecule microarray, higher = more signal.
The target in assay [19] is Torsin-1A-interacting protein 1 (Homo sapiens) (UniProt Q5JTV8). Briefly: compound microarray binding of lysate hLAP1 – cell lysate, small-molecule microarray, COS7 lysate, 635/667 nm fluorescence, primary screen (AID 1116). The note with it: 635 nm fluorescence, higher = more signal.
Assay [20] addresses Alpha-bungarotoxin (Bungarus multicinctus) (UniProt P60615). As to the kind of experiment: compounds binding labelled alpha-BTX control protein – biochemical, small-molecule microarray, Alexa647 label, 635/667 nm fluorescence, artefact control for SMM control protein annotation, profiling panel (AID 1117). The note with it: alpha-BTX-A647 binding fluorescence, higher = more signal.

Chain of Epidermal growth factor receptor (Homo sapiens) (P00533 whole entry, looked up): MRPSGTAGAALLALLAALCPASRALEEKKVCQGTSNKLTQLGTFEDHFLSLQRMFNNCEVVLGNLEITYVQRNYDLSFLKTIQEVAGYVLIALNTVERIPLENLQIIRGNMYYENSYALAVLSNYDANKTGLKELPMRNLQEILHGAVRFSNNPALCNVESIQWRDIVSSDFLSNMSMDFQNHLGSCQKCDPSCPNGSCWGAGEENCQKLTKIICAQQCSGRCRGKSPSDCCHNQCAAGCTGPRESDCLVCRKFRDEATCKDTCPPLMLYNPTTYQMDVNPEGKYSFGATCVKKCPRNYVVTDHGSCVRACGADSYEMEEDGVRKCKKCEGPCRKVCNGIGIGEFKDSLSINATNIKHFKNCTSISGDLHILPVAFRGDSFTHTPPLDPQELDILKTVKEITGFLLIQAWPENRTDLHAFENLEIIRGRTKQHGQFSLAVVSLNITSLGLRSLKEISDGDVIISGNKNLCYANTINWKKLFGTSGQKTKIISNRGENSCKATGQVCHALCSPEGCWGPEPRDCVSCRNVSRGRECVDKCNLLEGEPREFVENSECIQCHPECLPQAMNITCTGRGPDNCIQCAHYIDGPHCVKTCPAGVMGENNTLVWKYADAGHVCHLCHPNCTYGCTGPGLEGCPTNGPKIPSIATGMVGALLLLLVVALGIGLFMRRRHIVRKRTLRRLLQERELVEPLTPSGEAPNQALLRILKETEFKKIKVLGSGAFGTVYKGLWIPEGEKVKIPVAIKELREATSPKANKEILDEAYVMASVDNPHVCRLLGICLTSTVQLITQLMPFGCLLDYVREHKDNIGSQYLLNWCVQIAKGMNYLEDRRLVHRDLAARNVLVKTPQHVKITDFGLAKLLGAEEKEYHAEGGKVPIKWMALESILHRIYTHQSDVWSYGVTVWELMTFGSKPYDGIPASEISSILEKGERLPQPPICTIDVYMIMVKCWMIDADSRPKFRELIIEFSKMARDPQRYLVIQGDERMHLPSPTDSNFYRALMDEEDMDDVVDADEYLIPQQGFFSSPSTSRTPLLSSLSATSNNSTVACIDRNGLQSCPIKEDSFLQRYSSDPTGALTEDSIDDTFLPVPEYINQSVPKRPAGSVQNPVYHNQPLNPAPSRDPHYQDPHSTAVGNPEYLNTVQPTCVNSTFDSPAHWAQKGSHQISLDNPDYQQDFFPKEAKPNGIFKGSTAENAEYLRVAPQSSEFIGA
Chain of Follistatin-related protein 3 (Homo sapiens) (O95633 whole entry, looked up): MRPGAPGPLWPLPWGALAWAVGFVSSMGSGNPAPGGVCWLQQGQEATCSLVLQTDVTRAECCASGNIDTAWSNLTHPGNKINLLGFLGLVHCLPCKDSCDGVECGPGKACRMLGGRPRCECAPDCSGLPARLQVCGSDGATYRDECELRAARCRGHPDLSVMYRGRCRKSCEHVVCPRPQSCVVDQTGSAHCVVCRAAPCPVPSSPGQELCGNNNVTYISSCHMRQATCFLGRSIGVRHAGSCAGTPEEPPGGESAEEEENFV
Chain of Fibroblast growth factor 10 (Homo sapiens) (O15520 whole entry, looked up): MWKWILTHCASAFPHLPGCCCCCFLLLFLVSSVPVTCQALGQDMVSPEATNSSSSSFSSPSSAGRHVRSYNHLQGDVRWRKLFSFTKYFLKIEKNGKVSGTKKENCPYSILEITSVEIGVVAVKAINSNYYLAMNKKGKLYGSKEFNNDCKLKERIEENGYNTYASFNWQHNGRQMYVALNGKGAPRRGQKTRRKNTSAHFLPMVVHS
Chain of Dickkopf-related protein 1 (Homo sapiens) (O94907 whole entry, looked up): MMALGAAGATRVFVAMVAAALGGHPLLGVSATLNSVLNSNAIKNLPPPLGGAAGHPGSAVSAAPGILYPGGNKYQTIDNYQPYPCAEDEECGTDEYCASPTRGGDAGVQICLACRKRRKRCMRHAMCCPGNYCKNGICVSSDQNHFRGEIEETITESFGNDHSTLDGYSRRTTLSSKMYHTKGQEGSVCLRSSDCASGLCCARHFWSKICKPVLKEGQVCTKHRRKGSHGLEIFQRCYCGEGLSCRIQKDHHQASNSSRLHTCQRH
Chain of Torsin-1A-interacting protein 1 (Homo sapiens) (Q5JTV8 whole entry, looked up): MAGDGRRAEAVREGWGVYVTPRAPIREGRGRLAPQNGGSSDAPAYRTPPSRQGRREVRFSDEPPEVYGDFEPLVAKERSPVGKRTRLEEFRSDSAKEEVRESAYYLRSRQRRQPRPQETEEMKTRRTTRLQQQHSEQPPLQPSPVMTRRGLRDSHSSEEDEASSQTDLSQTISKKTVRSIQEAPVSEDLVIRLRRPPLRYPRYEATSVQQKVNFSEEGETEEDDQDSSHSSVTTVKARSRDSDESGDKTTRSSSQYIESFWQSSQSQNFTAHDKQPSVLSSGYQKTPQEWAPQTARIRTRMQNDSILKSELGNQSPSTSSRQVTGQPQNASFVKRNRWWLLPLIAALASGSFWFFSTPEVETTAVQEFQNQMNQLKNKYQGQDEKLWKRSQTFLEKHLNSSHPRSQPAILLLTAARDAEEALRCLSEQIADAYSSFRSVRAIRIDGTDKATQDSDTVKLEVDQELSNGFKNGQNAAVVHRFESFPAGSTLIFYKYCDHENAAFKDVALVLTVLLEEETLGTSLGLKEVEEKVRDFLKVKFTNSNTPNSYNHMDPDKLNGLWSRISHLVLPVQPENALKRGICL
Chain of Left-right determination factor 2 (Homo sapiens) (O00292 whole entry, looked up): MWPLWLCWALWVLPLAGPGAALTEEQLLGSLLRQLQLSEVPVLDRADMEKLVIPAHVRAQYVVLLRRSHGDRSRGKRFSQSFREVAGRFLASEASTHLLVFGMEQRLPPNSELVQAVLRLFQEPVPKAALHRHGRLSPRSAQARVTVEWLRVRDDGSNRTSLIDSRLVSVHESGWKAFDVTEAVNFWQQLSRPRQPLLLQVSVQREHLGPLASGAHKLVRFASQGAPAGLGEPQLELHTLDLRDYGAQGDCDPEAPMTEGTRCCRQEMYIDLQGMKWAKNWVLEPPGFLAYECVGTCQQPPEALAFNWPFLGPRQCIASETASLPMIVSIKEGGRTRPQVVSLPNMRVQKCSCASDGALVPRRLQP
Chain of Alpha-bungarotoxin (Bungarus multicinctus) (P60615 whole entry, looked up): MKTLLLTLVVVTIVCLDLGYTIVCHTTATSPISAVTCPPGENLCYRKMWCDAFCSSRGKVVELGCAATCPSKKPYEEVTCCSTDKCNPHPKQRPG

Turning to `COC(=O)c1ccc(OC)c(/C=C\CC(OC(C)=O)c2ccccc2)c1` (stereo not given), the composite z-score in [1] was -0.22; in assay [2], -0.146; in assay [3] it was 0.0946; in assay [5], -0.207; in [6], 0.147; in [7], 0.643. In addition, the composite z-score in [8] is 0.137; in assay [9], 0.305; in assay [10], 1.89; in assay [11], -0.5; in assay [13] it was 0.374; in [14] it was 0.461. The composite z-score in [15] was 0.193; in assay [16], -0.237; in assay [17], 0.0668; in assay [18], -0.397; in assay [19], -0.129; in assay [20] it was 0.808. Besides, the z-score was -0.582 (inactive) in [4] and -1.14 in assay [12].

As to `CC(C)C(O)C1C=CC2C(=O)N(c3ccccc3)C(=O)C2N1Nc1ccc(C#N)cc1` (stereo not given), the composite z-score in assay [1] is 1.08; in [2], 1.27; in assay [3] it was 1.26; in [5], 1.17; in assay [6] it was 0.681; in [7], 0.0839. Also, the composite z-score in assay [8] is 1.22; in assay [9], -0.512; in assay [10], 0.942; in assay [11] it was 0.931; in assay [13], 1.11; in [14], 0.875. The composite z-score in [15] was 0.717; in assay [16] it was -0.0522; in assay [17], -0.452; in assay [18], 0.843; in assay [19], 0.892; in assay [20], 1.36. For the same compound, the z-score was 0.251 (inactive) in [4] and 0.993 in assay [12].

For the compound `CCCCC(O)C1C=CC2C(=O)N(C3CCCCC3)C(=O)C2N1Nc1ccc(OC)cc1` (stereo not given), the composite z-score in [1] is 0.637; in assay [2], 0.298; in assay [3], 0.948; in assay [5], 0.517; in assay [6] it was 1.28; in assay [7], -0.0301. The composite z-score in assay [8] was 1.12; in [9], -0.517; in assay [10] it was 0.943; in assay [11], 1.4; in assay [13] it was 0.0786; in assay [14] it was 1.05. The composite z-score in assay [15] is 0.304; in assay [16], -0.0405; in assay [17], 0.13; in assay [18] it was 0.712; in [19], 0.624; in assay [20] it was 0.914. Also, the z-score is -0.221 (inactive) in assay [4] and -0.385 in [12].

With `CC(C)(C)N1CC=CC23O[C@@H]4C=CCOC(=O)[C@@H]4[C@H]2C(=O)N(CCCCCO)[C@@H]3C1=O` (stereo not given in full), the composite z-score in assay [1] is 1.12; in assay [2], -0.275; in assay [3], 0.0408; in assay [5], -0.804; in [6] it was -1.54; in assay [7], -1.63. For the same compound, the composite z-score in assay [8] was -1.67; in [9] it was -0.499; in assay [10] it was -0.0694; in assay [11], -1.2; in [13], -0.788; in [14], -0.821. Besides, the composite z-score in [15] was -0.0669; in [16] it was -0.169; in assay [17], -0.221; in [18] it was 1.03; in [19], 2.1; in assay [20] it was -1.45. The z-score in assay [4] is -0.018 (inactive); in [12], -0.394.

For the compound `C=CCNC(=O)[C@@H]1[C@H]2C(=O)O[C@H](c3ccccc3)[C@H](c3ccccc3)N2[C@H](c2ccc(OCCO)cc2)[C@@]12C(=O)Nc1ccccc12`, the composite z-score was 1.06 in [1]; 0.454 in [2]; -0.0808 in assay [3]; 0.772 in assay [5]; 0.839 in assay [6]; 0.254 in [7]. The composite z-score stood at 0.774 in [8]; 0.228 in assay [9]; 0.344 in assay [10]; 1.39 in assay [11]; 0.302 in [13]; 0.705 in assay [14]. Further, the composite z-score in assay [15] is -0.495; in assay [16], -0.0179; in [17], 0.0469; in assay [18], -0.543; in assay [19], 1.55; in [20], 1.05. Moreover, the results for the z-score in assay [4] and in [12] were -0.0935 (inactive) and -1.72, respectively.
